Data published in PubChem BioAssay.
Active and inactive are the calls of the source.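 The calls were made as follows, unless noted: active = compounds giving at least 50% inhibition in the cell-based MKP-3 phosphatase rescue imaging test; inactive = the rest.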

Assays:
[1] = inhibitors of E-selectin induction by TNFa, primary screen, imaging, HUVEC, immunofluorescence, MLSMR starter and 10KST1 sets (AID 487;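 active = visually confirmed hit in the image check and inhibition above 20%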;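 as to inhibition: signal is fraction of cell area covered by stained E-selectin grains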;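 as to nuclei count: 100% = median nuclei count of all wells on the same plate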); conditions: HUVEC TNFalpha-induced E-selectin immunofluorescence imaging, at 2 µM; inhibition: stronger effect = higher value; nuclei count: measured here: cell number, toxicity
[2] = DUSP6 inhibitors restoring Erk phosphorylation by chemical complementation, primary imaging in DUSP6-transfected HeLa (AID 609); conditions: HeLa MKP-3 transfected, phospho-Erk imaging KS statistic, at 10 µM, cells stimulated with TPA for 15 min;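 as to inhibition: phospho-Erk level distribution per well compared with pooled transfected vehicle control wells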
[3] = target: Dual specificity protein phosphatase 6 (Homo sapiens) (UniProt Q16828); assay: as above; conditions: HeLa MKP-3 transfected, phospho-Erk imaging KS statistic; at 10 µM; stronger effect = higher value; cells stimulated with TPA for 15 min
Sequence of Dual specificity protein phosphatase 6 (Homo sapiens) (Q16828 whole entry, looked up): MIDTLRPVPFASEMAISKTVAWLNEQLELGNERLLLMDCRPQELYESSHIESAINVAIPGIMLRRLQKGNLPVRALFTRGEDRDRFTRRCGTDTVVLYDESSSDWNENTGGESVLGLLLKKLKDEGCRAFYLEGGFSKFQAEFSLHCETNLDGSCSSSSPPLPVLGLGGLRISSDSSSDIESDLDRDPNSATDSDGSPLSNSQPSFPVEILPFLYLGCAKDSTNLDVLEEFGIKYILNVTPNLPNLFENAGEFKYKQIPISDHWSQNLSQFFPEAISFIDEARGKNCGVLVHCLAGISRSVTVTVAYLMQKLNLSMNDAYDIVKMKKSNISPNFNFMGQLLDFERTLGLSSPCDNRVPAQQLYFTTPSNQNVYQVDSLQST

[4] = target: Voltage-gated potassium channel subunit beta-2 (Rattus norvegicus) (UniProt P62483); assay: KvBeta enzyme negative modulators, primary screen, biochemical, NADPH fluorescence (AID 622;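 active = fluorescence slope higher than the sample average by over 3 SD, cut at about -0.22 in these data, passing the limit was not always enough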;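 also: slope of raw intensity against log time taken from 70 to 1610 s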); conditions: recombinant KvBeta, 4-cyanobenzaldehyde reduction, at 10 µM, stronger effect = higher value
Sequence of Voltage-gated potassium channel subunit beta-2 (Rattus norvegicus) (P62483 whole entry, looked up): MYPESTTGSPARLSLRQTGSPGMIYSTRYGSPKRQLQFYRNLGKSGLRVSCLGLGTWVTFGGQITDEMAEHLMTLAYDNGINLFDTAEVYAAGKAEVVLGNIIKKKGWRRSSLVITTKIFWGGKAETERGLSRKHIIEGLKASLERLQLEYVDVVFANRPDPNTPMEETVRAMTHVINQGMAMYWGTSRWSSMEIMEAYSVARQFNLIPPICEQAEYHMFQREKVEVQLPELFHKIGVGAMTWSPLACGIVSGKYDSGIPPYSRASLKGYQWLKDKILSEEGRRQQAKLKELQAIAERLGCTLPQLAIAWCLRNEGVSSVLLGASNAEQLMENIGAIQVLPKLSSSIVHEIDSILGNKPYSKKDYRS

[5] = target: Voltage-gated potassium channel subunit beta-2 (Rattus norvegicus) (UniProt P62483); assay: KvBeta positive modulators, primary screen, biochemical, NADPH fluorescence (AID 623;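 active = NADPH fluorescence slope more negative than the mean of all samples by about 3 SD, 99.7% confidence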;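 also: fluorescence intensity change per second fitted from 20 to 320 s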); conditions: Recombinant KvBeta, NADPH fluorescence decrease slope, 10 min; at 10 µM; stronger effect = lower value
[6] = target: Muscarinic acetylcholine receptor M4 (Homo sapiens) (UniProt P08173); assay: compounds altering M4/GIRK thallium flux, either direction, primary screen, M4 allosteric agonist project, cell-based, HEK293 M4/GIRK, BTC-AM (AID 625;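 active = fluorescence slope after compound addition differing from the mean of all tested samples at 99.7% confidence, mostly higher but some lower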;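 also: thallium influx through GIRK channels coupled to M4 in HEK293 cells with BTC-AM dye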); conditions: at 10 µM, actives lie on both sides
Sequence of Muscarinic acetylcholine receptor M4 (Homo sapiens) (P08173 whole entry, looked up): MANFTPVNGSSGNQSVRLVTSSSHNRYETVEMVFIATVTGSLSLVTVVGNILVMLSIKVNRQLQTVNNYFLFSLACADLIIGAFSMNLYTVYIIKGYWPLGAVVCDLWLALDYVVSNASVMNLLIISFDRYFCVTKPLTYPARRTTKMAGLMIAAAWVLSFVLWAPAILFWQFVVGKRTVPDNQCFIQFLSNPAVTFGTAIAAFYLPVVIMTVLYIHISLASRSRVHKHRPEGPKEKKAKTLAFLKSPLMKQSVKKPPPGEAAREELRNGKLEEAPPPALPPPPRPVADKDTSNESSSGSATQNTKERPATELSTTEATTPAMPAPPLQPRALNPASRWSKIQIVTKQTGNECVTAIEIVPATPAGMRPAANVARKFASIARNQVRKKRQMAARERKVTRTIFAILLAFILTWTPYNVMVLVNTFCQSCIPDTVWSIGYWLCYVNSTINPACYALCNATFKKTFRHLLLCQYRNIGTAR

[7] = inhibitors of larval lipid processing in zebrafish, primary screen, whole organism, PED6 fluorescence, gall bladder and intestine (AID 686;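 active = a full or partial loss of lipid-probe fluorescence in the fish gall bladder, intestine or both, judged by eye; inactive = no fluorescence loss, or compound toxic to the fish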;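 also: larvae 5 to 7 days old with five fish per well; signal comes from phospholipase A2 cleavage of quenched PED6 carried via bile; overnight exposure to compound and PED6 before scoring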); conditions: Zebrafish larvae PED6 lipid processing, fluorescence scoring; screened at 20 µM (by protocol)
[8] = inhibitors of Chlamydomonas gravitaxis, primary screen, whole organism, Chlamydomonas reinhardtii, WT vs cilia-less mutant, absorbance, 96-well (AID 463189;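 active = inhibition at or above 50% relative to wild type and mutant plate controls; inactive = inhibition below 50%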;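 also: 0% = wild type cc124 cells in DMSO and 100% = ciliumless bld1 mutant cells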); conditions: OD600 absorbance, 2 days, at 10 µM, stronger effect = higher value
[9] = measured here: cell density z-score
[10] = measured here: nuclear c-Myc green intensity z-score
[11] = measured here: nuclear pErk red intensity z-score, stronger effect = higher value

Compound	inhibition [1]	nuclei count [1] [%]	z-score [2, 9]	z-score [2, 10]	z-score [2, 11]	inhibition [3]	fluorescence slope [4]	NADPH fluorescence slope [5]	fluorescence slope [6]	outcome [7]	inhibition [8]
CN(CCOC(=O)c1cccc(Br)c1)C(C)(C)C	-47% (inactive)	134	-0.456	0.868	2.16	7.48% (inactive)	-0.405 (inactive)	-4e-05 (inactive)	0.00522 (inactive)	inactive	30.2% (inactive)
COc1cccc(N2CCN(c3ncnc4c3[nH]c3ccccc34)CC2C)c1 (stereo not drawn)	72.8% (inactive)	102	-0.905	-0.691	2.95	-7.93% (inactive)	-0.41 (inactive)	-8e-06 (inactive)	0.00483 (inactive)	inactive	57% (active)
CC1(c2cnc(Nc3ccccc3)s2)CCC(=O)O1 (stereo not drawn)	-192% (inactive)	138	0.619	-0.905	-1.23	24.7% (inactive)	-0.359 (inactive)	1.9e-06 (inactive)	0.00609 (inactive)	active; weak signal in gallbladder only	9.89% (inactive)
COc1ccc(C(=O)NCC(=O)n2nc(C)cc2C)cc1OC	-38.7% (inactive)	95.9	-0.145	0.45	-1.73	3.66% (inactive)	-0.415 (inactive)	-1.8e-05 (inactive)	0.00491 (inactive)	inactive	-5.61% (inactive)
COc1cccc(C(=O)NCC(=O)n2nc(C)cc2C)c1	-70.4% (inactive)	88.5	0.974	0.517	-1.04	15.1% (inactive)	-0.462 (inactive)	-4.4e-05 (inactive)	0.00505 (inactive)	inactive	36% (inactive)
O=C(NC1CCCCC1)[C@H](O)[C@@H](O)C(=O)NC1CCCCC1	-94% (inactive)	140	-1.12	0.563	0.453	5.57% (inactive)	-0.381 (inactive)	-4.7e-05 (inactive)	0.00717 (inactive)	inactive	-2.73% (inactive)
COc1ccc(C(=O)N2CCCC(c3ccccc3)C2)cc1 (stereo not drawn)	-91.1% (inactive)	167	-0.133	0.389	0.742	-7.79% (inactive)	-0.406 (inactive)	-4.3e-05 (inactive)	0.00466 (inactive)	inactive	8.1% (inactive)
Cc1nc2sc(C)c(C)c2c(=O)o1	-24.2% (inactive)	180	-0.563	-1.75	1.05	-5.89% (inactive)	-0.39 (inactive)	-4.5e-05 (inactive)	0.0058 (inactive)	inactive	6.15% (inactive)
COC(=O)C1C(=O)NCC1c1ccccc1 (stereo not drawn)	1.3% (inactive)	81.1	5.99	-1.76	-1.15	49.5% (inactive)	-0.482 (inactive)	-4e-05 (inactive)	0.00479 (inactive)	inactive	31.4% (inactive)
C=CCNc1nc(C2(C)CC3(CC(C)(C)OC3=O)C(=O)O2)cs1 (stereo not drawn)	-142% (inactive)	155	0.249	-0.125	-1.68	-2.07% (inactive)	-0.315 (inactive)	-1.4e-05 (inactive)	0.0082 (inactive)	inactive	6.21% (inactive)
CCOC(=O)C(Oc1ccc(=O)[nH]n1)C(C)=O (stereo not drawn)	-70.7% (inactive)	105	-0.778	0.196	-1.16	22.7% (inactive)	-0.398 (inactive)	-7.7e-06 (inactive)	0.00606 (inactive)	inactive	-3.15% (inactive)
COCCN(Cc1ccccc1)P(=O)(O)c1ccccc1OCC(=O)O	-21.2% (inactive)	151	1.19	-1.67	0.944	15.1% (inactive)	-0.446 (inactive)	-4.4e-05 (inactive)	0.00543 (inactive)	inactive	19.2% (inactive)
O=c1/c(=C/c2ccccn2)sc2n1CN(c1ccccc1)CN=2	15.3% (inactive)	137	0.878	0.58	-0.986	34.2% (inactive)	-0.4 (inactive)	-4.8e-05 (inactive)	0.00773 (inactive)	inactive	32% (inactive)
O=C(CCN1CCCC1Cc1ccccc1)c1ccc2c(c1)OCCO2 (stereo not drawn)	-106% (inactive)	162	-1.44	-1.2	0.369	1.75% (inactive)	-0.423 (inactive)	-6.5e-05 (inactive)	0.00498 (inactive)	inactive	7.98% (inactive)
O=P(O)(c1ccccc1)c1ccccc1O	2% (inactive)	77.2	0.571	0.329	0.814	5.57% (inactive)	-0.452 (inactive)	-1.5e-05 (inactive)	0.00546 (inactive)	inactive	28.7% (inactive)
Clc1ccc2nc(N3CCNCC3)nc(-c3ccccc3)c2c1	14.5% (inactive)	144	0.81	-0.0975	1.71	7.48% (inactive)	-0.23 (inactive)	-6.4e-06 (inactive)	0.00627 (inactive)	inactive	151% (active)
O=C(Oc1ccccc1)c1c(Cl)cccc1P(=O)(O)O	-22.4% (inactive)	146	-1.16	0.0504	-1.03	-0.159% (inactive)	-0.396 (inactive)	-2.5e-05 (inactive)	0.00459 (inactive)	inactive	-7.77% (inactive)
O=P(Cc1nnco1)(c1ccccc1)c1ccccc1	0.9% (inactive)	176	0.578	-1.79	0.749	-3.98% (inactive)	-0.431 (inactive)	-5.1e-05 (inactive)	0.00527 (inactive)	inactive	-3.84% (inactive)
COc1cc(C(=O)NCC(=O)n2nc(C)cc2C)cc(OC)c1OC	19% (inactive)	141	1.48	0.2	-2.19	20.8% (inactive)	-0.389 (inactive)	7.5e-06 (inactive)	0.00583 (inactive)	inactive; toxic	-4.24% (inactive)
CC(C)c1nc2sc3c(c2c(=O)o1)CCCC3	-11.8% (inactive)	143	-0.957	1.42	1.08	13.2% (inactive)	-0.376 (inactive)	-6.4e-05 (inactive)	0.00562 (inactive)	inactive	22.9% (inactive)
Cc1cc(C)n(C(=O)CNC(=O)c2ccc3c(c2)OCCO3)n1	-96.3% (inactive)	162	1.78	-0.668	-1.28	18.9% (inactive)	-0.374 (inactive)	-5.5e-05 (inactive)	0.00504 (inactive)	inactive	12.4% (inactive)
CCCc1nnc(SCc2ccc(OCC)cc2)n1N	-86% (inactive)	147	-0.133	1.35	1.37	7.48% (inactive)	-0.421 (inactive)	-1.6e-05 (inactive)	0.00481 (inactive)	inactive	28.9% (inactive)
COc1ccc(C(=O)C2CCCCC2=O)cc1 (stereo not drawn)	43.3% (inactive)	127	-0.682	-0.8	1.6	-2.07% (inactive)	-0.407 (inactive)	-7e-05 (inactive)	0.00364 (inactive)	inactive	20% (inactive)
C=C(Br)CN1CCN(CC(=C)Br)CC1	-179% (inactive)	175	2.33	-0.834	-0.983	17% (inactive)	-0.428 (inactive)	-2.9e-05 (inactive)	0.00828 (inactive)	inactive	5.24% (inactive)
CN1CC(=O)Nc2ccc(F)cc2C1=O	-12.8% (inactive)	108	-0.408	1.54	-1.19	7.48% (inactive)	-0.414 (inactive)	-5.5e-06 (inactive)	0.0056 (inactive)	inactive	-6.78% (inactive)
COc1cc(C)nc(Oc2ccc(=O)[nH]n2)n1	-34.6% (inactive)	147	-0.3	1.04	-1.72	5.57% (inactive)	-0.296 (inactive)	-4e-05 (inactive)	0.00779 (inactive)	inactive	34.1% (inactive)
CCOC(=O)c1cc(CC)sc1NC(=O)C1CC1	5.7% (inactive)	151	0.13	-0.277	0.203	1.75% (inactive)	-0.369 (inactive)	-6.8e-05 (inactive)	0.0058 (inactive)	inactive	-9.3% (inactive)
CC1(C)CC(=O)C=C(N=CC2=C(O)CC(C)(C)CC2=O)C1	-39.1% (inactive)	174	-0.899	1.02	0.848	9.39% (inactive)	-0.363 (inactive)	-4.6e-05 (inactive)	0.00557 (inactive)	inactive	8.63% (inactive)
